The results in this text go back to PubChem BioAssay AID589 (National Center for Advancing Translational Sciences (NCATS), 2007).

Hit rate of the full screen: of about 59,000 compounds, about 6,200 (11%) were called active. Roughly 9% stayed inconclusive and do not appear here. No stated cut-off is given here; in the data, active means max dye-equivalent concentration above about 10 nM; inconclusive means mostly about 1.1 nM to 9.6 nM; inactive means weaker than that. What follows is part of a selection rich in actives, with near analogues and random picks from the rest.

A short description of this assay: qHTS Assay for Spectroscopic Profiling in 4-MU Spectral Region. Conditions: compound autofluorescence, 340/450 nm, 4-MU equivalents; hits give high values. The method in brief:
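Intrinsic fluorescence at 340/450 nm (ex/em) was read after 15 min at room temperature in pH 8.0, 100 mM Tris. Each compound concentration expressed as 4-MU-equivalent concentration from a six-point 4-MU standard series on each plate.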
Background: In qHTS, concentration-response curves come from the screen itself.
As to `c1coc(-c2nc3nc4ccccc4n3nc2-c2ccco2)c1`, the max dye-equivalent concentration entry is “inactive”. For `O=C(Nc1nc2cc3c(cc2s1)OCCO3)c1cccc(S(=O)(=O)N2CCOCC2)c1` the value was 18 nM (active); for `O=C(Nc1cccnc1)c1ccc2c(c1)OCO2`, “inactive”. As to `O=C1NC(=O)[C@@](Cc2ccccc2)(c2cccnc2)N1`, the max dye-equivalent concentration result was “inactive”. For `COc1cc(OC)cc(C(=O)NCCSCc2ccco2)c1` the value was “inactive”; for `CC[C@]1(O)CC2CN(CCc3c([nH]c4ccccc34)[C@@](C(=O)OC)(c3cc4c(cc3OC)N(C=O)[C@H]3[C@@](O)(C(=O)OC)[C@H](OC(C)=O)[C@]5(CC)C=CCN6CC[C@]43[C@@H]65)C2)C1` (some centres not stated), “inactive”. For `Cc1cccc(-c2noc(-c3ccc(F)cc3)n2)c1` the value was “inactive”. Take `CC1(C)S[C@@H]2[C@@H](NC(=O)[C@@H](N)c3ccccc3)C(=O)N2[C@H]1C(=O)O`: the max dye-equivalent concentration was 44 nM (active). For `O=C(CN1C(=O)CCS(=O)(=O)c2ccccc21)NCc1ccc(F)cc1` the value was “inactive”; for `COc1ccc(-n2c(=O)c(-c3cn(C)c4ccccc34)nc3cnc(OC)nc32)cc1`, “inactive”. As to `N#Cc1cccc(NC(=O)CCC2CCCC2)c1`, the max dye-equivalent concentration entry is “inactive”. Regarding `O=C(CN1CCOCC1)N1CCCc2c1c(=O)oc1ccc(OCc3ccccc3)cc21`, the max dye-equivalent concentration is 45 nM (active). For `COc1ccc(N2CCN(C(=O)CSc3ncnc4c3cnn4-c3ccc(OC)cc3)CC2)cc1` the value was “inactive”; for `CCOc1nc(-c2ccc(OC)cc2)ccc1-c1noc(-c2cc(OC)c(OC)c(OC)c2)n1`, 57 nM (active). For `CN1[C@H]2CC(OC(=O)[C@@H](CO)c3ccccc3)C[C@H]1[C@H]1O[C@H]12` (some centres not stated) the value was “inactive”. For `Cc1nc(-c2ccc(NC(=O)c3cccs3)cc2)cs1` the value was 220 nM (active). Regarding `CC(C)CC(=O)N=C1SC2CS(=O)(=O)CC2N1CCc1ccccc1` (configuration not stated), the max dye-equivalent concentration entry was “inactive”.

For `Fc1ccc(-c2nnc(CSc3nnc(-c4ccc5c(c4)OCO5)o3)o2)cc1`, the max dye-equivalent concentration entry is “inactive”. As for `O=C(C1CCC(C(=O)N2CCCC2)CC1)N1CCCC1` (configuration not stated), the max dye-equivalent concentration result is “inactive”. For `N#CCCN(CCC#N)c1nnc(-c2ccccc2)s1` the value was “inactive”. On to `COc1ccc(C(=O)NCc2cn3ccccc3n2)cc1`, for which the max dye-equivalent concentration entry was “inactive”.

For the molecule `Cc1ccc(C)c(S(=O)(=O)N2CC(=O)Nc3ccccc32)c1`, the max dye-equivalent concentration entry is “inactive”. For `O=C(NCCc1ccccn1)c1ccc(COc2ccccc2)o1` the value was “inactive”; for `O=C(O)c1cccc(S(=O)(=O)NCCO)c1`, “inactive”; for `Cn1c(=O)[nH]c(=O)c2c1nc(Br)n2CCCCSc1nc2ccccc2o1`, “inactive”. For `Cc1ccc(C)c(N(CC(=O)NCc2ccco2)C(=O)CCC(=O)Nc2ccccn2)c1` the value was “inactive”. Regarding `COCCOC(=O)C1=C(C)NC(=O)CC1c1cc2c(cc1Br)OCO2` (configuration not stated), the max dye-equivalent concentration entry was “inactive”.

For the molecule `CCOCCCNS(=O)(=O)Cc1ccccc1`, the max dye-equivalent concentration entry is “inactive”. For `CC(C)OC(=O)C(C#N)c1nc2ccccc2nc1N1CCN(Cc2ccc3c(c2)OCO3)CC1` (configuration not stated) the value was 110 nM (active); for `COc1ccccc1N1CCN(C(=O)Cn2nnc(-c3cccs3)n2)CC1`, “inactive”. `OCCCNCc1ccccn1`: the max dye-equivalent concentration result was “inactive”.

Regarding `Cc1noc(C)c1C(=O)NC(C)c1ccc2c(c1)OCO2` (configuration not stated), the max dye-equivalent concentration result is “inactive”. For `O=C(Cn1nnc(-c2ccc3c(c2)OCO3)n1)NCc1ccco1` the value was “inactive”; for `COc1cccc(C(=O)Nc2c3c(nn2-c2cccc(C)c2C)CS(=O)(=O)C3)c1OC`, “inactive”. For `CC1=NCCN1S(=O)(=O)c1ccc(Br)c(C)c1` the value was “inactive”; for `Cc1ccc(S(=O)(=O)NCCN2CCOCC2)cc1C`, “inactive”; for `COc1cc(NS(=O)(=O)c2ccc(NC(C)=O)cc2)cc(OC)c1`, “inactive”. For `Cc1ccc(-c2nnn(CC(=O)N(CCO)C(C(=O)NC(C)(C)C)c3ccncc3)n2)cc1` (configuration not stated) the value was “inactive”. Take `Cc1cc2c(cc1C)NC(c1ccccn1)C1=C(CC(C)(C)CC1=O)N2` (configuration not stated): the max dye-equivalent concentration entry is “inactive”.

Turning to `CC(C)(C)n1nnnc1C(c1cccs1)N(Cc1cccnc1)CC1CCCO1` (configuration not stated), the max dye-equivalent concentration entry was “inactive”. `CCC(CC)C(=O)Nc1cc(C(=O)OC)cc(C(=O)OC)c1`: the max dye-equivalent concentration result was “inactive”. Turning to `COCCn1c(=O)c(CCc2ccccc2)nc2cnc(N3CCNCC3)nc21`, the max dye-equivalent concentration is 56 nM (active).

For the molecule `CN(C)c1ccnc2sc3c(=O)n(Cc4ccccc4)cnc3c12`, the max dye-equivalent concentration was 28 nM (active). For `CC(C[N+](C)(C)C)OC(N)=O` (configuration not stated) the value was “inactive”. For `CCn1cc(C(=O)N2CCN(C3CCCCC3)CC2)c2cc(OC)c(OC)cc2c1=O` the value was “inactive”; for `Cc1ccccc1Nc1nnc(C)c(=O)[nH]1`, “inactive”; for `COc1ccc2[nH]c3c(=O)n(Cc4ccco4)cnc3c2c1`, 92 nM (active). For `Cc1nc2cnc(N3CCNCC3)nc2n(Cc2ccc(F)cc2)c1=O` the value was 98 nM (active); for `COc1ccc2c(c1)CCc1c(C(=O)Nc3c(C)n(C)n(-c4ccccc4)c3=O)noc1-2`, “inactive”; for `COc1cc(C2C(C(=O)c3ccc(C)o3)=C(O)C(=O)N2Cc2cccnc2)ccc1O` (configuration not stated), “inactive”. Turning to `CCCCNC(=O)c1c[nH]c2ccc(S(=O)(=O)Nc3ccc(OCC)cc3)cc2c1=O`, the max dye-equivalent concentration result was “inactive”. On to `CN(C)c1nc2n(c(=O)n1)CCO2`, for which the max dye-equivalent concentration entry is “inactive”.
